AI-2 QS mod – modulators of Vibrio harveyi AI-2 quorum sensing system; Vibrio harveyi JMH597 AI-2 luminescence/OD600 ratio, 9 h; stronger effect = lower value; strain lacks LuxN and CqsS sensors; 0 = neutral-control median; activity change, % at 7.5 µM; actives 0.4% (n = 300,000); AID 2094; in the data active = activity change below about -75%, passing the limit was not always enough;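 also: luminescence divided by OD600 gain over 9 h not by final OD600 alone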
Pemphigus Ab inh – human desmoglein-3 autoantibody binding inhibition; P32926; DSG3-coupled beads, scFv-anti-DSG3-GFP binding, flow cytometry; stronger effect = lower value; binding (percent of control), % at 10 µM; actives 0.48% (n = 310,000);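 active = binding more than 3 SD below its plate's average and above zero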;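 also: hits lower antibody fragment binding to DSG3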
NTR1 agonist – agonists of human neurotensin receptor NTR1. actives 0.17% (n = 330,000). NTR1-U2OS beta-arrestin-GFP spot imaging, agonist mode. P30989. activation, % at 20 µM;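 active = activation at or above 40% of the spot to cytoplasm intensity ratio, with at least 20 cells analyzed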
VLA-4 inh – inhibition in a human VLA-4 binding assay. inhibition, % (about 7 µM as worked out from the volumes in the protocol). actives 0.2% (n = 330,000). VLA-4 expressing cells, ligand binding flow cytometry; in the data active = inhibition above about 50%
Hits are given with their value; – = inactive; · = no result shown. An excerpt weighted towards active compounds, which were near 1.1% of everything screened.

SMILES	AI-2 QS mod	Pemphigus Ab inh	NTR1 agonist	VLA-4 inh
CCOc1ccc(N2CSC(=S)N(c3ccc(OCC)cc3)C2)cc1	–	76	–	–
O=C(c1cc2cc3ccc(Cl)cc3nc2o1)N1CCN(Cc2ccc3c(c2)OCO3)CC1	·	59	·	·
O=C(COC(=O)c1n[nH]c2ccccc12)c1cccc(Br)c1	-92.2	–	–	–
O=C(/C=C/C(=O)NCc1cccs1)NCc1cccs1	–	72.3	–	–
NC(=O)CC(NC(=O)c1ccccc1)c1ccc(NC2CCCCCCC2)c([N+](=O)[O-])c1 (stereo unspecified)	–	–	–	–
CNC(=S)N/N=C/c1ccc(-c2cc([N+](=O)[O-])ccc2Cl)o1	–	-11.7	–	–
CCS(=O)(=O)N1CCC(C(=O)NCc2ccco2)CC1	–	–	–	–
CC1CCN(S(=O)(=O)c2ccc3c(c2)c(=O)c(C(=O)NCc2cccs2)cn3C)CC1	–	83	–	–
COc1ccc(C(=O)N/N=C/c2sc3ccccc3c2O)cc1	-92	–	·	–
O=C(Cc1c(F)cccc1Cl)Nc1ccccc1-c1ccccc1	–	47	–	–
C[C@H]1O[C@@H](n2cc(F)c(=O)[nH]c2=O)[C@H](O)[C@@H]1O	-82.8	–	–	–
O=C(NC1CC1)c1cc(-c2ccco2)nc2ccccc12	–	72	·	·
Cn1c(N)c(C(=O)CSc2nn(-c3ccc(F)cc3)c(=S)s2)c(=O)n(C)c1=O	·	·	–	–
O=C(c1ccc(F)cc1)N1CCC(C(=O)N2CCN(S(=O)(=O)c3cccc(Cl)c3)CC2)CC1	–	–	–	–
O=C(CSc1nccc(-c2ccc(Br)cc2)n1)NCCc1ccccc1	–	69.0	–	–
CCOc1ccc(N(CC(=O)NCCSCc2ccco2)S(=O)(=O)c2ccc(F)cc2)cc1	–	–	–	–
O=C(COC(=O)c1cncc(Br)c1)Nc1ccc(F)c(F)c1F	·	–	–	·
C=CCn1nc(C(=O)N2CCOCC2)cc1-c1sc(NC(=O)c2ccccc2)nc1C	·	–	·	·
O=C(NCc1ccc2c(c1)OCO2)C(=O)NCC1OCCCN1S(=O)(=O)c1ccccc1 (stereo unspecified)	·	–	·	·
O=c1[nH]c(=S)[nH]c2nc(-c3cccs3)cc(C(F)(F)F)c12	–	71.3	–	–
C=CCc1cccc(CNc2cnc3ccccc3c2)c1O	-77.3	–	–	–
COc1cccc2c1NC(C(=O)O)C1CC=CC21 (stereo unspecified)	–	13.0	–	–
C=CCN(c1ccccc1OC)S(=O)(=O)c1cccc(C(=O)NCC(c2ccc(OC)cc2)N2CCCC2)c1 (stereo unspecified)	·	–	·	·
COc1ccc(-c2ccc(CN3C(CC(C)C)C(=O)N(Cc4cn(CCC5OCCO5)nn4)CCS3(=O)=O)cc2)cc1OC (stereo unspecified)	·	–	·	·
COc1cc(OC)c2c(-c3ccccc3)cc(=O)oc2c1C(CCN1CCCCC1)c1ccc(N(C)C)cc1 (stereo unspecified)	–	–	–	–
SMILES	AI-2 QS mod	Pemphigus Ab inh	NTR1 agonist	VLA-4 inh
O=C(Nc1cccc(O)c1)c1cccc(NC(=O)c2cccs2)c1	–	–	–	–
COc1cc(CNc2ccc(CNc3ncn[nH]3)cc2)cc(Cl)c1OCc1ccccc1	–	82	–	–
O=C(NC(=S)Nc1ccccc1Br)C1CC1	-77	–	–	–
COc1ccc([C@H]2N[C@]3(CCCN(Cc4ccc(C(F)(F)F)cc4)C3=O)[C@H]3C(=O)N(Cc4ccccc4)C(=O)[C@@H]23)cc1	·	–	·	·
CCC1(c2ccc(F)cc2)NC(=O)N(CC(=O)NCc2ccc(C)cc2)C1=O (stereo unspecified)	-77.7	–	–	–
OCC1OC(n2cnc3c(NCc4ccccc4O)ncnc32)C(O)C1O (stereo unspecified)	·	–	·	·
COc1ccc2oc(C(=O)N(C)Cc3ccc(OC(F)F)cc3)c(C)c2c1	–	–	–	–
COc1ccc(COC(=O)Nc2cc3c(C(F)(F)F)nn(C)c3s2)cc1	-77.1	·	–	–
COc1cc(OC)cc(C(=O)Nc2cc(-c3cn4cccnc4n3)ccc2C)c1	–	-11	–	–
CC(Sc1nnc(-c2ccc(OC(F)F)cc2)n1N)C(=O)NCC1CCCO1 (stereo unspecified)	–	–	–	–
CC1CCN(S(=O)(=O)c2cn(CC(=O)Nc3cccc(C#N)c3)cn2)CC1	–	·	–	–
COc1ccc(C(C)=O)cc1COc1ccc(Cl)cc1Cl	–	82.6	–	–
CCCN(CC(=O)Nc1ccccc1C)C(=O)COC(=O)c1cnc(C)cn1	·	–	·	·
Clc1ccc(-c2ccc(C=Nc3ccc(N4CCOCC4)cc3)o2)c(Cl)c1	–	26.7	–	–
O=[N+]([O-])c1ccccc1S(=O)(=O)N1CCN(Cc2ccc3c(c2)OCO3)CC1	–	36.8	–	–
CCOC(=O)c1cccc(NC(=O)Cn2cc3c(n2)CCC(C)C3)c1 (stereo unspecified)	-77	–	–	–
NC1=C(Br)C(=O)c2ccccc2C1=O	-90	–	–	–
Cc1ccc(NS(=O)(=O)c2ccc(NC(=O)CSc3ccc(Cl)cc3)cc2)c(C)c1	–	–	–	–
O=C(COC(=O)c1cc(S(=O)(=O)N2CCOCC2)ccc1F)Nc1ccccc1C(F)(F)F	·	–	·	·
COc1ccc(NC(=O)CN(C)C(=O)c2cc3c(s2)CCC3)cc1	–	93	–	–
Cc1ccc(S(=O)(=O)N2CCN(C(=O)COC(=O)/C=C/c3cccc([N+](=O)[O-])c3)CC2)c(C)c1	·	–	·	·
O=C(CN1CCc2ccccc21)Nc1ccc2c(c1)OCO2	–	72.3	–	–
Cc1nn(Cc2ccccc2Cl)c2sc(C(=O)Nc3ccccc3N3CCOCC3)cc12	–	–	–	–
COC[C@H](NS(=O)(=O)c1ccc(Br)cc1F)[C@@H](O)c1ccccc1	·	–	·	·
C[C@@H]1CN([C@H](C)CO)S(=O)(=O)c2ccc(Br)cc2O[C@H]1CN(C)C(=O)Nc1ccccc1	·	–	·	·
SMILES	AI-2 QS mod	Pemphigus Ab inh	NTR1 agonist	VLA-4 inh
COc1ccc(/C=N/Nc2ccc(C(=O)O)cc2)cc1Br	-96.1	–	–	–
CCOC(=O)C1(C(=O)OCC)C(C)CC(=O)N1c1ccccc1OC (stereo unspecified)	·	–	·	·
Cn1cccc1/C=N\NC(=O)C1COc2ccccc2O1 (stereo unspecified)	–	–	–	–
COc1ccc(-n2nc3c(c2NC(=O)COc2ccccc2OC)CS(=O)(=O)C3)cc1	·	–	·	·
C/C=C\C=C/C(=O)Nc1cccc(C2=NOC3(C2)C[C@@H](C(N)=O)N(C(=O)C2(C)CC2)C3)c1 (stereo partly specified)	–	91	–	–
O=C(N/N=C/c1ccc([N+](=O)[O-])cc1)c1[nH]ncc1Br	–	59.4	–	–
C=CCOc1ccc(C=CC(=O)c2c(O)c(OC)c(OC)c(OC)c2OC)cc1	·	–	·	·
COc1ccc(C=NNc2nc3ccccc3s2)cc1	·	–	·	·
Nc1ccc(C(=O)N/N=C\c2ccc(OC(=O)c3ccccc3Cl)cc2)cc1	–	–	–	–
COc1ccc(NC(=O)Cn2cnc3ccccc3c2=O)cc1OC	-76	–	–	–
Cc1ccc(Cc2c(-c3ccc(F)cc3)nc3ccc(Cl)cn23)cc1	·	–	·	·
O=[N+]([O-])c1ccc(-c2cnc(SCc3ccccc3Cl)[nH]2)cc1	–	–	–	–

Bioassay records deposited in PubChem by several laboratories.
